The results in this text go back to PubChem BioAssay.

Assay [1] has as its system TRPC4 beta (transient receptor potential cation channel C4), mouse. Put plainly: activators of mouse TRPC4 channel, confirmation, cell-based, Fluo4 calcium, HEK293 TRPC4beta/mu-opioid, duplicates, 10 µM (AID 2426;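 active = fluorescence ratio normalized to control raised more than 50% in primary screen plus both repeat runs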). Particulars: Fluo4 calcium fluorescence, at 10 µM; active compounds read high.
Assay [2] deals with transient receptor potential cation channel C4 beta (TRPC4), mouse. Put plainly: activators of mouse TRPC4 channel, confirmation, cell-based, second round, Fluo4, HEK293 TRPC4beta/mu-opioid, 1 µM (AID 2461;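 active = primary screen active and over 50% activation in each of two duplicate runs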). As to conditions: Fluo4 calcium fluorescence, at 1 µM; active compounds read high.
Assay [3] has as its system TRPC4 (transient receptor potential cation channel C4 beta), mouse. Put plainly: positive allosteric modulators of mouse TRPC4, confirmation, cell-based, second round, Fluo-4, HEK293 TRPC4beta/mu-opioid, 1 µM (AID 2554;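 active = primary screen hit whose fluorescence ratio, in both repeats, exceeds the weak agonist control mean by 3 SD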). As to conditions: DAMGO EC20, Fluo-4 calcium flux, at 1 µM; active compounds read high.
The subject of assay [4] is TRPC4 beta (transient receptor potential cation channel C4), mouse. Put plainly: positive allosteric modulators of mouse TRPC4, confirmation, cell-based, Fluo-4, HEK293 TRPC4beta/mu-opioid (AID 2555;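 active = primary screen hit whose calcium fluorescence ratio, in both repeats, exceeds the weak agonist control mean by 3 SD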). As to conditions: DAMGO EC20, Fluo-4 calcium flux, at 10 µM; active compounds read high. (Calcium flux is commonly read through the fluorescence of an indicator in the cells.)
Assay [5] has as its target Short transient receptor potential channel 4 (Mus musculus) (UniProt Q9QUQ5). Put plainly: inhibitors of mouse TRPC4 channel, confirmation, cell-based, Fluo4, HEK293 TRPC4beta/mu-opioid (AID 2636;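 active = calcium signal cut by more than 3 SD below the full-agonist control yet still positive, in both repeats and the earlier primary screen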). Particulars: DAMGO, Fluo4 calcium flux, at 10 µM; active compounds read high.
The target is the same in assay [6]. Put plainly: inhibitors of mouse TRPC4 channel, confirmation, cell-based, second round, Fluo4, HEK293 TRPC4beta/mu-opioid, 1 µM (AID 2637;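 active = calcium signal ratio cut to more than 3 SD under the fully stimulated control mean yet still positive, in both repeats and the primary screen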). As to conditions: Fluo4 calcium flux, DAMGO, at 1 µM; active compounds read high.
Assay [7] shares this target. Put plainly: mouse TRPC4 channel activators, dose response, cell-based, HEK293 TRPC4/mu-opioid, Fluo-4 calcium (AID 434937). As to conditions: HEK293 TRPC4 cells, Fluo-4 calcium fluorescence ratio; series mostly up to 20 µM.
Assay [8] has the same target. Put plainly: TRPC4 positive allosteric modulators, dose response, cell-based, HEK293 TRPC4/mu-opioid, Fluo-4 calcium, EC20 DAMGO (AID 434941;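 active = earlier screen potentiator hit that boosts the TRPC4 ion channel at some dose, with a dose response; inactive = no potentiation, no dose response, or not a prior hit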;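 also: calcium entry triggered by an EC20 dose of DAMGO at the co-expressed mu-opioid receptor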). As to conditions: HEK293 TRPC4/mu-opioid cells, Fluo-4 calcium fluorescence; series mostly up to 20 µM.
Assay [9] shares this target. Put plainly: mouse TRPC4 channel inhibitors, dose response, cell-based, HEK293 TRPC4/mu-opioid, Fluo-4 calcium (AID 434942;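 active = primary screen inhibitor hit that blocks the TRPC4 channel at some tested dose, yielding a dose curve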). As to conditions: HEK293 TRPC4/mu-opioid cells, DAMGO-evoked Fluo-4 calcium ratio; series mostly up to 20 µM.
The target of assay [10] is Short transient receptor potential channel 6 (Mus musculus) (UniProt Q61143). Put plainly: inhibition of mouse TRPC6 channel, confirmation, selectivity assay for TRPC4 inhibitor project, cell-based, HEK293, membrane potential dye, duplicate (AID 434948;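 active = active in primary screen and both duplicates, each dropping signal beyond three positive-control SD with fluorescence still positive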). Particulars: HEK293 TRPC6, membrane potential dye fluorescence, at 10 µM, stimulated with maximal-effect acetylcholine; active compounds read high.

The target is the same in assay [11]. Put plainly: activation of mouse TRPC6 channel, confirmation, selectivity assay for TRPC4 activator project, cell-based, HEK293, membrane potential dye, duplicate (AID 434950;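 active = membrane potential signal rise above negative control mean plus 3 SD in both duplicates, also active in the earlier TRPC4 screen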;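 as to activation: 0% = buffer only wells and 100% = acetylcholine maximal-effect wells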). Particulars: HEK293 TRPC6, membrane potential fluorescence, at 10 µM; active compounds read high.
Assay [12] has the same target. Put plainly: TRPC6 potentiation by TRPC4 potentiator hits, confirmation, selectivity assay for TRPC4 potentiator project, HEK293 cells, membrane potential dye, duplicate (AID 434952;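 active = compound raising the membrane signal above positive-control mean plus 3 SD in both repeats, and a primary screen hit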). Particulars: HEK293 TRPC6, membrane potential dye fluorescence, at 10 µM, maximal acetylcholine added after compound; active compounds read high.
In assay [13] the target is Short transient receptor potential channel 4 (Mus musculus) (UniProt Q9QUQ5). Put plainly: calcium flux activators in TRPC4/5HT1a cells, counter-screen for TRPC4 activator project, cell-based, second counter screen, HEK293 TRPC4/5HT1a, Fluo-4 (AID 434977;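 active = calcium signal rise above buffer-control mean plus 5 SD in both duplicates, and also a hit in the primary screen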). Particulars: Fluo-4 calcium flux, at 10 µM; active compounds read high.
A short description of assay [14]: calcium flux inhibitors in TRPC4/5HT1a cells, confirmation, counter-screen for TRPC4 inhibitor project, cell-based, second counter screen, HEK293 TRPC4/5HT1a, Fluo-4 (AID 434978;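 active = primary screen active whose calcium signal fell more than 3 SD beyond the full-serotonin control mean in both duplicate plates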;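 also: serotonin given first at submaximal then at maximal dose after compound preincubation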). Particulars: Fluo-4 calcium flux, at 10 µM, serotonin added to trigger calcium flux; active compounds read high.
In assay [15] the test system is TRPC4 (mouse), co-expressed with 5HT1a in HEK293. Put plainly: calcium flux potentiators in TRPC4/5HT1a cells, confirmation, counter-screen for TRPC4 potentiator project, cell-based, second counter screen, HEK293 TRPC4/5HT1a, Fluo-4 (AID 434979;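 active = signal rise over 3 SD above mean of control wells given weak agonist, in both repeats and first screen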). As to conditions: Fluo-4 calcium flux, at 10 µM, serotonin added at its EC20 dose; active compounds read high.
Assay [16] can be described thus: calcium flux activation in mu-opioid HEK293 cells, confirmation, counter-screen for TRPC4 activator project, cell-based, HEK293 mu-opioid receptor line (AID 449723;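 active = hit in primary screen, with calcium signal over 5 SD above buffer well mean in both duplicates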;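 also: counter screen cells carry the mu-opioid receptor alone and lack TRPC4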). As to conditions: Fluo-4 calcium fluorescence, at 10 µM; active compounds read high.
Assay [17] can be described thus: calcium flux enhancement in mu-opioid HEK293 cells, confirmation, counter-screen for TRPC4 allosteric potentiator project, cell-based, HEK293 mu-opioid receptor line (AID 449724;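 active = calcium signal rise more than 3 SD above the low-dose agonist control mean, in both duplicate plates and the primary screen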;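 also: HEK293 cells carrying mu-opioid receptor only with no TRPC4 channel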). As to conditions: Fluo-4 calcium flux, at 10 µM, compound added before EC20 DAMGO stimulus; active compounds read high.

For some of these results: Measured potencies and affinities stand elsewhere. Activity calls are given as the source filed them.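 The calls were made as follows, unless noted: active = primary screen activator hit with a dose response curve and TRPC4 channel activation at any tested dose; inactive = no activation, no dose response, or not a primary hit.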

Sequence of Short transient receptor potential channel 4 (Mus musculus) (Q9QUQ5 whole entry, looked up): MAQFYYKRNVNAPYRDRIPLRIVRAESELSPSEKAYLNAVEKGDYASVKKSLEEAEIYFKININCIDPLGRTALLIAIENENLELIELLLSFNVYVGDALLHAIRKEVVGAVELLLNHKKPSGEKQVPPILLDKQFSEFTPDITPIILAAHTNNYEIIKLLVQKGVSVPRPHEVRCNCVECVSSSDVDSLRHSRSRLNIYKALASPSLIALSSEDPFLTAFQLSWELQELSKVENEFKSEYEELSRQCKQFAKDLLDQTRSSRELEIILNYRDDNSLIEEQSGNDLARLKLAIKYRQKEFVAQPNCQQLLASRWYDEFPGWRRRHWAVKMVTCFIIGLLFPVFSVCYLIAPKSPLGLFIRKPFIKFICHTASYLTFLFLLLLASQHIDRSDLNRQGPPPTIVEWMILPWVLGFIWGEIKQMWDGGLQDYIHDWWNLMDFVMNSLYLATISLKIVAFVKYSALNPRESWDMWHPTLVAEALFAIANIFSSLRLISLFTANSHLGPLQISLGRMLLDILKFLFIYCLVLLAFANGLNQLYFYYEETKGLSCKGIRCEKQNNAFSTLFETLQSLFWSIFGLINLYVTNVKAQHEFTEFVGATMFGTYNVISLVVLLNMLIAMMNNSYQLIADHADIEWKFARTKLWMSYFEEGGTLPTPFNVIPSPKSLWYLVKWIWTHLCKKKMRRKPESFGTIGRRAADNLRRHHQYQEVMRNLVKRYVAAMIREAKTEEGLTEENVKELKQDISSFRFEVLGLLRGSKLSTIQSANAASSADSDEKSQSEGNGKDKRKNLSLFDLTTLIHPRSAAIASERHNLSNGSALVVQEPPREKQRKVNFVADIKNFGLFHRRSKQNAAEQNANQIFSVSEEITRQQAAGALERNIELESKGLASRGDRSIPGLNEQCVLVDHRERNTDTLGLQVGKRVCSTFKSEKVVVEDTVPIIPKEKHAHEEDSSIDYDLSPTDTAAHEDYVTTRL
Sequence of Short transient receptor potential channel 6 (Mus musculus) (Q61143 whole entry, looked up): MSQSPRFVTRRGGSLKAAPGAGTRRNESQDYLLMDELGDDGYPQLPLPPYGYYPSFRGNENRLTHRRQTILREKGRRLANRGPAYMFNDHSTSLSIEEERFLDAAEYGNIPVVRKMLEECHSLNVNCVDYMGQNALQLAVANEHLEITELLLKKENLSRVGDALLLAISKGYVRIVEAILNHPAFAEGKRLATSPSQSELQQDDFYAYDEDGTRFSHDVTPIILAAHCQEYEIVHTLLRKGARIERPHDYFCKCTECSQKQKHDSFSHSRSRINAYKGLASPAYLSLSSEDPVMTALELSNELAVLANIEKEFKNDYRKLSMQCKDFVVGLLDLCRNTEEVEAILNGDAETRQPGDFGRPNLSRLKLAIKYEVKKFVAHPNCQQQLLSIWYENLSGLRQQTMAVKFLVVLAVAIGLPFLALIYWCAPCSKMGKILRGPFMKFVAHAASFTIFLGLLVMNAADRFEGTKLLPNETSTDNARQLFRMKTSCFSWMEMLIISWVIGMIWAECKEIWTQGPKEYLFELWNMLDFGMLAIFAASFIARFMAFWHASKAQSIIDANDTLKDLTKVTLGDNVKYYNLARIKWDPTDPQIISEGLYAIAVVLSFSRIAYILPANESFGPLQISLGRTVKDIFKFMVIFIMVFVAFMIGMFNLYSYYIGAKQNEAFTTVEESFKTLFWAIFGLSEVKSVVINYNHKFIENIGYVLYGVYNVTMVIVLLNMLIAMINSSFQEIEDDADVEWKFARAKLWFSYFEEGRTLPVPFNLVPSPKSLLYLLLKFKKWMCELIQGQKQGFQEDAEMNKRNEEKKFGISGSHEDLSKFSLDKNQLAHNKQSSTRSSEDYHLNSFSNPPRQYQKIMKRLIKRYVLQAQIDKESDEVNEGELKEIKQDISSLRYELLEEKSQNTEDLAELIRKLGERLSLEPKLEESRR

As to `O=C(O)CCC(=O)N1CCN(c2nc3ccccc3s2)CC1`, the outcome in [1], in assay [2], in assay [3], in assay [5], in assay [6] and in assay [7] was inactive. Besides, the result in [8], in assay [9], in assay [10], in assay [11], in assay [12] and in assay [13] was inactive. The result in assay [14], in [16] and in [17] was inactive. Besides, the potentiation was 11% (active) in [4] and 21.2% (active) in assay [15].

For the compound `COc1ccc(C(=O)CCC(=O)Nc2cccc(Cl)c2)cc1`, the outcome in [1], in assay [2], in assay [3], in [5], in [6] and in [7] was inactive. Further, the outcome in [8], in assay [9], in assay [10], in assay [11], in assay [12] and in [13] was inactive. For the same compound, the outcome in [14], in [16] and in [17] was inactive. The potentiation was 10% (active) in [4] and 22.1% (active) in [15].

For `Cc1cc(Cl)cc(Cl)c1OCCCCN(C)C`, the result in [1], in assay [2], in assay [5], in assay [6], in assay [7] and in [8] was inactive. Besides, the outcome in assay [9], in [10], in assay [11], in [12], in assay [13] and in assay [14] was inactive. In addition, the result in assay [16] and in assay [17] was inactive. The potentiation in assay [3] was 22% (active); in assay [4], 18% (active); in [15] it was 23.9% (active).

On to `CCN(CC(=O)NCc1ccc(Cl)cc1)CC(=O)NC1(C#N)CCCC1`, for which the outcome in [1], in assay [2], in assay [3], in assay [4], in [5] and in assay [6] was inactive. For the same compound, the result in [7], in assay [8], in assay [9], in assay [10], in assay [11] and in [12] was inactive. The outcome in assay [13], in assay [14], in assay [15], in [16] and in assay [17] was inactive.

Take `Cc1[nH]nc(Nc2ccccc2)c1[N+](=O)[O-]`: the outcome in assay [1], in assay [2], in assay [3], in assay [4], in assay [5] and in [6] was inactive. In addition, the outcome in assay [7], in assay [8], in [9], in assay [10], in [11] and in assay [12] was inactive. For the same compound, the result in assay [13], in assay [14], in [16] and in assay [17] was inactive. Further, in assay [15], the potentiation was 20.8% (active).

`O=C(O)c1ccc(NC(=O)c2cn(-c3ccccc3)nc2-c2ccc(Br)cc2)cc1`: the result in assay [1], in [2], in assay [3], in assay [4], in [5] and in [6] was inactive. Further, the outcome in [7], in assay [8], in assay [9], in assay [10], in [11] and in assay [12] was inactive. Besides, the outcome in [13], in [14], in assay [15], in assay [16] and in assay [17] was inactive.

Turning to `O=C(NCc1cccs1)C12CC3CC(CC(C3)C1)C2`, the outcome in assay [1], in assay [2], in assay [3], in [4], in [5] and in assay [6] was inactive. For the same compound, the result in [7], in assay [8], in assay [9], in assay [10], in assay [11] and in assay [12] was inactive. Moreover, the result in [13], in [14], in [15], in assay [16] and in assay [17] was inactive.

Turning to `CCCn1nc(C(=O)NC2CCCc3ccccc32)c2ccccc2c1=O` (stereo not drawn), the result in [1], in assay [2], in [3], in assay [5], in [6] and in [7] was inactive. For the same compound, the result in assay [8], in assay [9], in assay [10], in assay [11], in [12] and in assay [13] was inactive. Also, the outcome in [14], in assay [16] and in assay [17] was inactive. Besides, the potentiation in assay [4] was 22% (active); in assay [15], 19.5% (active).

Consider `COc1ccc(/C=N/n2c(SC)nnc2-c2ccccc2)cc1C`, for which the outcome in assay [1], in assay [2], in [3], in [5], in assay [6] and in assay [7] was inactive. In addition, the result in [8], in assay [9], in assay [10], in [11], in [12] and in assay [13] was inactive. Besides, the outcome in assay [14], in assay [16] and in assay [17] was inactive. Also, the potentiation in assay [4] is 9% (active); in [15], 20.6% (active).

Take `Cc1cccc(N2CCN(C(=O)C3(S(=O)(=O)c4ccc(Cl)cc4)CC3)CC2)c1C`: the outcome in assay [1], in [2], in assay [3], in assay [5], in assay [6] and in assay [7] was inactive. In addition, the result in assay [8], in assay [9], in [10], in assay [11], in assay [12] and in assay [13] was inactive. Further, the result in assay [14], in assay [16] and in [17] was inactive. The results for the potentiation in assay [4] and in assay [15] were 13% (active) and 15.1% (active), respectively.

As for `CC1CC(C)CN(CCCNC(=O)c2ccc(N3CCCC3=O)cc2)C1` (stereo not drawn), the outcome in [1], in [2], in assay [3], in [4], in assay [5] and in assay [6] was inactive. Besides, the outcome in assay [7], in assay [8], in assay [9], in [10], in assay [11] and in assay [12] was inactive. For the same compound, the outcome in assay [13], in [14], in [16] and in assay [17] was inactive. The potentiation in assay [15] was 27.3% (active).

Take `O=[N+]([O-])c1ccccc1CN1CCN(S(=O)(=O)c2ccccc2)CC1`: the outcome in assay [1], in assay [2], in assay [3], in assay [5], in [6] and in assay [7] was inactive. The outcome in assay [8], in assay [9], in assay [10], in assay [11], in assay [12] and in assay [13] was inactive. For the same compound, the outcome in assay [14], in assay [15], in assay [16] and in assay [17] was inactive. The potentiation in [4] is 11% (active).

For `CCCC(=O)Nc1c(-c2ccccc2)c(=O)c(C)nn1-c1ccc(Cl)cc1`, the result in assay [1], in assay [2], in assay [3], in [4], in [5] and in assay [6] was inactive. The result in assay [7], in assay [8], in assay [9], in [10], in assay [12] and in assay [13] was inactive. Further, the result in [14], in assay [15], in [16] and in assay [17] was inactive. Further, the activation in assay [11] is 33.5% (active).

On to `CCOC(=O)c1c(-c2ccc(OC)cc2)oc2ccc(O)cc12`, for which the outcome in [1], in assay [2], in [3], in [4], in [5] and in assay [6] was inactive. Besides, the outcome in [7], in assay [8], in assay [9], in assay [10], in [11] and in [12] was inactive. Further, the result in [13], in [14], in [15], in [16] and in [17] was inactive.
